Assay results as given in PubChem BioAssay AID588800 (Johns Hopkins Ion Channel Center, 2011).
Active and inactive are the calls of the source.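 The calls were made as follows: active = peak inhibition of the KCNQ2 potassium channel above 30% at some tested dose, plus a fitted dose response curve; inactive = no inhibition at any dose, or no curve.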

Target: Potassium voltage-gated channel subfamily KQT member 2 (Rattus norvegicus) (UniProt O88943)
Assay: blockade of KCNQ2 thallium flux – cell-based, FluxOR thallium flux, CRC set 2, selectivity assay for KCNK9 inhibitor project, SAR follow-up (AID 588800)
Details: KCNQ2-expressing cells; series mostly up to 30 µM; thallium flux ratio, lower = inhibition: at the top concentration

Chain of Potassium voltage-gated channel subfamily KQT member 2 (Rattus norvegicus) (O88943 whole entry, looked up): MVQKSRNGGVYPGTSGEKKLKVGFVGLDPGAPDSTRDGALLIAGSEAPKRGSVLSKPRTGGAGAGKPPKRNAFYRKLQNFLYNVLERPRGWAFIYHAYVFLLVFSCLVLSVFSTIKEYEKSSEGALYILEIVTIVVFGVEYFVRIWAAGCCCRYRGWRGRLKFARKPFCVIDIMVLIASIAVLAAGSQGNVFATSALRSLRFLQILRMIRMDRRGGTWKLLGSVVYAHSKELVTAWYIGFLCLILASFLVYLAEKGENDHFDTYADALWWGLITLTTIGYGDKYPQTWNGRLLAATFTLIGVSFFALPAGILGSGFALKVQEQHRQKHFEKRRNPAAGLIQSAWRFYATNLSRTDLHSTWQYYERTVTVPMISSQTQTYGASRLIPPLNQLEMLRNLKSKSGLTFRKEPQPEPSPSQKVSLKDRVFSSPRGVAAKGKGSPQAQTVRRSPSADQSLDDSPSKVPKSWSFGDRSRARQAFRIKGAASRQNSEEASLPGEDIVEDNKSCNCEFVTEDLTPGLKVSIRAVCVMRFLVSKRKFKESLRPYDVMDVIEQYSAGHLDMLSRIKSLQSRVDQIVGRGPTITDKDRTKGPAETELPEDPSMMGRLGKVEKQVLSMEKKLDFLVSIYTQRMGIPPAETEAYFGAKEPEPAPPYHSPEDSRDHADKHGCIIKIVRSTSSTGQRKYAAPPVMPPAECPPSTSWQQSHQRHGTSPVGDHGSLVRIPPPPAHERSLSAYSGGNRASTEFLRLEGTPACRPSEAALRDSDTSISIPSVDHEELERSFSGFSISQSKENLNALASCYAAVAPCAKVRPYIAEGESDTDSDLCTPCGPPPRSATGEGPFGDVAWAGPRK

Thallium flux ratio, lower = inhibition, inactive:
CCOc1ccccc1NC(=O)c1cccc(NC(=O)CC2CCCCC2)c1 0.163, O=C(Nc1cccc(NC(=O)c2ccccc2)c1)c1ccccc1 0.154, CC(C1CC2CCC1C2)n1c(-c2ccccc2Cl)n[nH]c1=S (configuration not stated) 0.165, COc1ccccc1NC(=O)c1cccc(NC(=O)c2ccccc2C(F)(F)F)c1 0.178, CCOc1cccc(NC(=O)c2cccc(NC(=O)C3CCCC3)c2)c1 0.125, CC(C1CC2CCC1C2)n1c(-c2ccco2)n[nH]c1=S (configuration not stated) 0.2, Cc1ccc(C(=O)Nc2cccc(NC(=O)c3ccccc3)c2)cc1 0.142, CCOc1ccccc1NC(=O)c1cccc(NC(=O)C2CCCO2)c1 (configuration not stated) 0.195, Cc1cccc(C(=O)Nc2cccc(NC(=O)c3ccc(C(F)(F)F)cc3)c2)c1 0.16, Cc1cccc(C(=O)Nc2cccc(NC(=O)c3ccccc3Cl)c2)c1 0.173, COc1ccccc1NC(=O)c1cccc(NC(=O)C2CCCC2)c1 0.19, Cc1cccc(C(=O)Nc2cccc(NC(=O)c3ccco3)c2)c1 0.192, COc1cccc(OC)c1C(=O)Nc1cccc(NC(=O)c2cccc(C)c2)c1 0.164, CCOc1ccccc1C(=O)Nc1cccc(NC(=O)c2cccc(C)c2)c1 0.16, O=C(Nc1cccc(NC(=O)c2cccc(Cl)c2)c1)c1ccccc1 0.143, CCOc1ccccc1NC(=O)c1cccc(NC(=O)c2ccc(C(F)(F)F)cc2)c1 0.195, CCOc1ccccc1NC(=O)c1cccc(NC(=O)c2ccccc2OC)c1 0.178
